Assay outcomes: PubChem BioAssay, National Center for Advancing Translational Sciences (NCATS)
TRHR enhancer: allosteric enhancers of human TRH receptor; enhancement, % at 2 µM; P34981; actives 0.66% (n = 360,000); AID 493056; TRHR cells, fluo-8 calcium fluorescence, EC20 TRH enhancement; in the data active means enhancement above about 30%; further: 0% is about no effect
Target sequence (P34981 whole entry, looked up): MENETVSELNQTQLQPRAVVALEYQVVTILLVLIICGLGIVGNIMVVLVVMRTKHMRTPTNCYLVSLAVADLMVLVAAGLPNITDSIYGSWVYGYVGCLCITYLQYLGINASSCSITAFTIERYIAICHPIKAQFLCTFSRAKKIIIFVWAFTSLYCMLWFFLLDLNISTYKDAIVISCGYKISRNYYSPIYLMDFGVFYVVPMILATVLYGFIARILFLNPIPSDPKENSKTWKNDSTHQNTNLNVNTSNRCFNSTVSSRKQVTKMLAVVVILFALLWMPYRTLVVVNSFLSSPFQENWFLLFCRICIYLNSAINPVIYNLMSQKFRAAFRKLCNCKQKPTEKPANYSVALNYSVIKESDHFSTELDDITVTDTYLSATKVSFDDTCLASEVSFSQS
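TRHR-expressing cells loaded with fluo-8 calcium dye were read kinetically (ex 480/em 530) during compound addition, then stimulated with an EC20 of TRH (10 nM final). Enhancement of the Gq-mediated intracellular calcium response was scored.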
D1 PAM: human D1 dopamine receptor positive modulation; P21728; HEK293 TREx D1 cells, calcium flux, dopamine EC20 potentiation; potentiation, % at 10 µM; actives 0.036% (n = 360,000); in the data active means potentiation above about 30%; further: 0% is about no effect
TRHR agonist: TRH receptor (human) agonism. P34981. TRHR cells, calcium flux fluo-8, FDSS agonist mode. activation, % at 2 µM. actives 0.18% (n = 360,000); further: 0% is about no effect
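Agonist-mode FDSS calcium read (Ex 480/Em 530, 1 s cycles) in 1536-well TRHR cells with fluo-8 dye, after 10-cycle baseline and 23 nL compound addition; TRH at EC20 (10 nM final) added afterwards for the enhancer phase.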
D1 antagonist: blocks dopamine activation of the human D1 receptor; P21728; HEK293 TREx D1 cells, calcium flux, dopamine EC80; hits give low values; activity change, negative = inhibition, % at 10 µM; actives 3.2% (n = 360,000); AID 504652; in the data active means activity change below about -30%; further: on the % scale 0 is the no-effect control and ±100 the full control effect
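Antagonism measured as reduced calcium response to an EC80 dopamine addition following 180 s compound pre-read; cells were inducible HEK293 Trex D1 plated overnight at 30 C, read kinetically at 1 cycle/sec.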
D1 ag: human D1 receptor agonism. activation, % at 2 µM. actives 1% (n = 360,000). HEK293 T-REx D1 cells, calcium flux, agonist mode. P21728; further: 0% is about no effect
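Agonism was scored from calcium flux recorded over 180 s (1 read/s) after pintool compound addition, following a 10-cycle baseline. Cells were inducible force-coupled HEK293 TREx D1, plated overnight at 30 C and loaded with no-wash calcium dye.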
* = called active by the depositor; ! = not confirmed by another sample. In the library only some 4.6% were active in any assay of this set; here they are far more common. Unless noted, no stated cut-off is given here; in the data, active means activation above about 30%; inactive means the rest.

SMILES | TRHR enhancer | D1 PAM | TRHR agonist | D1 antagonist | D1 ag
O=C(CN1CCCCCCC1)N/N=C/c1ccc(F)cc1F | 0 | 2 | 0 | -32* | 5
Cn1cccc1/C=C1/SC(=S)N(CC(=O)O)C1=O | 15 | -4 | 2 | -15 | 12
Cc1onc(-c2ccccc2Cl)c1C(=O)NCc1ccccn1 | -5 | 1 | 0 | 2 | 3
CCOc1ccc(NS(=O)(=O)c2ccc(C(=O)N(C)C)s2)cc1 | 4 | 2 | 0 | 5 | 0
COc1ccccc1S(=O)(=O)Cc1ccc(C(=O)NCc2ccc(C)cc2)o1 | 1 | -11 | -1 | -23 | 1
COc1ccc(NC(=O)CC2C(=O)N(c3ccc(OC)cc3)C(=O)N2CCC2=CCCCC2)cc1 (configuration not stated) | 0 | -2 | 0 | -31* | 1
Cc1ccccc1NC(=O)CSc1nc(N)c(C#N)c(-c2cccs2)c1C#N | 1 | 0 | 2 | -9 | 7
CCN(CC)c1ccc(C(=O)OCc2cc(=O)oc3cc(O)ccc23)cc1 | -6 | -11 | 0 | -33* | 2
CCN1CCN(CCCNC(=O)c2ccc(/C=C3/Oc4ccccc4N(Cc4cccc(C)c4)C3=O)cc2)CC1 | -12 | -2 | -1 | -37* | 39*
CCCCN(CC)CCNC(=O)c1cc2c(-c3ccc(Cl)cc3)nn(C)c2s1 | -6 | -1 | 0 | 6 | 66*!
CCOC(=O)c1sc(NC(=O)c2ccc(Cl)s2)cc1C | 6 | -7 | 0 | 2 | 2
COC(=O)c1c(-c2cccs2)csc1NC(=O)c1ccc(C)cc1 | 29 | 1 | 1 | 11 | 1
CC(C)NC(=O)CSc1nc2ccccc2nc1N1CCCCC1 | -10 | 5 | -1 | -1 | -2
Cc1ccc(C(=O)Nc2ccc(N3CCN(C)CC3)cc2)c(Cl)c1 | -8 | -8 | 0 | -33* | 0
Cc1ccc(C(=O)N(Cc2ccco2)c2ccccn2)cc1 | -6 | 0 | 2 | -5 | 0
CC(=O)N1CCCc2cc(S(=O)(=O)N3CCC(C(=O)NCc4cccc(C)c4)CC3)ccc21 | 1 | -2 | 0 | 14 | 0
COc1ccc(C(=O)CCN2CCN(c3ccccc3OC)CC2)cc1 | 6 | -12 | -1 | -46* | 5
Cc1ccc(C)c(N2CCN(CCCNC(=O)Cn3cc4c(n3)CCCCC4)CC2)c1 | -11 | -5 | 3 | -12 | 33*
CN1CCN(c2cc(C(F)(F)F)nc3ccc(F)cc23)CC1 | -4 | -2 | 1 | 0 | 3
CC1CCN(c2ccc3c(c2)S(=O)(=O)c2cccc(C(=O)NCc4cccc(F)c4)c2C3=O)CC1 | -1 | -4 | 53* | 13 | 188*
COC(=O)Cn1ccc2cc(S(=O)(=O)N3CCCCC3)ccc21 | 7 | -1 | 0 | -51*! | 5
CCCC(=O)OCC(=O)NCc1ccc(Cl)cc1 | 6 | -3 | -1 | 11 | 2
Fc1ccc(CSc2ccc(-c3ccco3)nn2)cc1 | -2 | -7 | 0 | -85* | 1
O=C(O)/C=C/c1ccc(S(=O)(=O)NCc2ccco2)cc1 | -4 | -2 | 1 | 0 | 5
OC(COc1ccccc1Cl)CN1CCN(CC(O)COc2ccccc2Cl)CC1 (configuration not stated) | -5 | -6 | 3 | -82* | 99*
SMILES | TRHR enhancer | D1 PAM | TRHR agonist | D1 antagonist | D1 ag
CC(=O)c1ccc(N2CCN(S(=O)(=O)c3ccc4ccccc4c3)CC2)cc1 | -1 | 4 | 0 | -35* | 0
COc1ccc(OCc2cc(C(=O)NCC(C)Oc3cccnc3)no2)c(Cl)c1 (configuration not stated) | 0 | -1 | 0 | -15 | 7
COc1ccc(OC)c(CNC(=O)C2CCCN(c3ncnc4c3nc3n4CCCCC3)C2)c1 (configuration not stated) | -11 | -1 | -1 | -33* | 1
c1ccc2c(CNc3ccc(CNc4ncn[nH]4)cc3)cccc2c1 | -11 | -7 | 1 | -46* | 11
Cc1ccc(C(=O)NC(C)c2ccc(F)cc2)cc1 (configuration not stated) | 3 | -1 | -2 | -17 | 1
O=C(NCCCN1CCN(c2ccccc2F)CC1)c1nnc(Cc2ccc(Cl)cc2Cl)o1 | -3 | -4 | 0 | -55* | 21
COc1ccc(Nc2ccc3c(c2)=NC2(CCCCC2)[N+]=3[O-])cc1 | -8 | -4 | 0 | -4 | 1
CCOc1c(Cl)cc(Cl)cc1CNCCSc1nnnn1C | 1 | -3 | -5 | 3 | 4
COc1ccc(NC(=O)CCSc2nc(-c3ccco3)cc(C(F)(F)F)n2)cc1 | 0 | -8 | 0 | -15 | 3
Brc1ccc(NC2=Nc3ccccc3CC2)cc1 | -1 | -6 | 3 | -30* | 2
CCN(c1ccccc1)S(=O)(=O)c1cc(-c2onc(C)c2C)ccc1OC | 2 | -4 | 0 | -10 | 9
CC(C)c1ccc(NS(=O)(=O)c2ccc3[nH]cc(C(=O)NCC4CCCO4)c(=O)c3c2)cc1 (configuration not stated) | 8 | -1 | 0 | 14 | 15
CC(C)(Oc1ccc(-c2ccco2)cc1)C(=O)O | -4 | 5 | 0 | -46* | 4
O=C(Nc1cccc(Cl)c1)c1c(NC(=O)C(F)(F)F)sc2c1CCCC2 | -8 | -3 | 5 | -35* | 16
CCCN(CCC)CCCNC(=O)c1cc2cc3ccc(Cl)cc3nc2o1 | 40* | -6 | 1 | -14 | 2
COc1ccc(S(=O)(=O)c2cn(Cc3ccccc3)c3cc(N4CCCC4)c(F)cc3c2=O)cc1 | 8 | -1 | 1 | -19 | 4
Cc1ccc(NC(=S)NC2CCSc3ccccc32)cc1C (configuration not stated) | -7 | -11 | 1 | -17 | 0
CCOc1cccc(CNCCCSc2nnnn2C)c1 | -17 | 1 | 0 | -13 | 0
COc1cccc(-c2nn(C)c3sc(C(=O)NCCc4cccc(C)c4)cc23)c1 | 3 | 15 | 5 | -11 | 46*
COc1cc(C(=O)NCCOc2ccc(F)cc2)c(Br)c(OC)c1OC | 7 | 4 | -4 | -55* | 1
COc1ccc(CN2CCN(Cc3c[nH]c4ccccc34)CC2CCO)c(F)c1 (configuration not stated) | 1 | -11 | 1 | -36* | 15
CCOC(=O)N1CCN(Cc2nc(-c3cccc(C)c3)no2)CC1 | 0 | -1 | 0 | -31* | 10
Cc1cccc(OCC(=O)O/N=C(\N)c2ccc(Cl)cc2)c1 | 26 | 0 | 1 | -43* | -1
COC(c1ccccc1)c1nnc(CCC(=O)N(C)CCCC2CCCC2)o1 (configuration not stated) | -11 | -3 | -2 | -32* | 6
COc1ccc(S(=O)(=O)N2CCOCC2)cc1NC(=O)C1CCCN1C(=O)c1cccs1 (configuration not stated) | -4 | -6 | -1 | -62* | 3
